# Source: PubChem BioAssay (NCATS)
# Records with an inconclusive call do not appear. Values without a mark were called inactive. Active and inactive are the calls of the source. The call rests on the fitted dose curve; in most records, active means well fitted inhibition curve with a large enough effect; inconclusive means small, poorly fitted or top-dose-only effect; inactive means flat fitted curve, though single readings scatter.
# Target: Calcium and integrin-binding protein 1 (Homo sapiens) (UniProt Q99828)
# Sequence (Q99828 whole entry, looked up): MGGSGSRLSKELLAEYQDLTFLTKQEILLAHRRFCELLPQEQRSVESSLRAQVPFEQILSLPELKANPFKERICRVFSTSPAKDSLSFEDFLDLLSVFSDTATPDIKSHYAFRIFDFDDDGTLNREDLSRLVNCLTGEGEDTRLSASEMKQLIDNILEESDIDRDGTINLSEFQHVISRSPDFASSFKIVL
# Experiment: Primary qHTS for Identification of Calcium Integrin Binding Protein 1 (CIB1) Competitor (AID 1508620); on activity change, negative = inhibition: top concentration of the series differs between compounds
# Conditions: CIB1-GST / FITC-alphaIIb peptide fluorescence polarization; series mostly up to 57.7 µM; activity change, negative = inhibition: at the top concentration
# Outline: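 Fluorescence polarization competition: GST-tagged CIB1 (1 uM final) preincubated with compound 15 min at room temperature, then FITC-labelled alphaIIb peptide (100 nM final) added. After 15 min at room temperature, polarization read at Ex 480/Em 540.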
# On the % scale 0 is the no-effect control and ±100 the full control effect; potency means the concentration at half of the fitted maximal effect.
SMILES,"activity change, negative = inhibition",Potency
O=C(O)CCC=CCC[C@@H]1[C@H](N2CCCCC2)[C@@H](O)C[C@@H]1OCc1ccc(-c2ccccc2)cc1,-2.23%,
CCCCc1ccc(NS(=O)(=O)c2ccc(C)c(C(=O)N3CCN(c4cccc(C)c4C)CC3)c2)cc1,-8.22%,
CCCCCCOC(=O)N=C(N)c1ccc(NCc2nc3cc(C(=O)N(CCC(=O)OCC)c4ccccn4)ccc3n2C)cc1,-1.28%,
CNC(=O)[C@H](CC1=CN=C2C=CCC=C12)NC(=O)[C@@H](CC(=O)NO)CC(C)C,1.27%,
COc1cc2c(cc1OC)CC(=O)N(CCCN(C)C[C@H]1Cc3cc(OC)c(OC)cc31)CC2,-6.59%,
C[C@@H](N)c1ccc(C(=O)Nc2ccnc3[nH]ccc23)cc1,,inactive
Cc1cc2c(cc1C1(c3ccc(C(=O)O)cn3)CC1)C(C)(C)CCC2(C)C,,inactive
Cc1cccc2c1CC[C@H](CN1CCC(c3c(Cl)cccc3Cl)CC1)C[C@@H]2O,,inactive
NC(=O)c1noc([C@H](CCCC2CCCCC2)CC(=O)NO)n1,,inactive
C[C@]12CCC3=C4CCC(=O)C=C4CC[C@@H]3[C@H]1CC[C@@]2(O)CC#N,0.252%,
CO[C@H]1O[C@@H]2O[C@@]3(C)CC[C@@H]4[C@@H](C)CC[C@@H]([C@H]1C)[C@@]24OO3,-5.86%,
CN1CCC[C@H]1CCO[C@](C)(c1ccccc1)c1ccc(Cl)cc1,0.142%,
Cc1ccccc1C(=O)c1ccc(Nc2ccc(Br)cc2N)cc1Cl,,inactive
CC1=C(C(=O)Nc2cc3cn[nH]c3cc2F)C(c2ccc(C(F)(F)F)cc2)CC(=O)N1 (stereo not given),,inactive
COc1ccc(C=CC(=O)Nc2ccccc2C(=O)O)cc1OC,-6.78%,
CC(=O)OCC(=O)[C@@]1(O)CC[C@H]2[C@@H]3CCC4=CC(=O)C=C[C@]4(C)[C@@H]3[C@@H](O)C[C@@]21C,2.51%,
CCN1CCC(n2cc(CNc3cc(Cl)c4ncc(C#N)c(Nc5ccc(F)c(Cl)c5)c4c3)nn2)CC1,,inactive
Nc1ncnc2c1ncn2[C@@H]1O[C@H](CO)[C@@H](O)[C@@H]1O,-1.89%,

SMILES,"activity change, negative = inhibition",Potency
CC(C)=CCCC(C)=CCCC(C)=CCCC(C)=CCCC(C)=CCCC(C)=CCCC(C)=CCCC(C)=CCCC(C)=CCO,2.72%,
NS(=O)(=O)c1cc(Cl)c(Cl)c(S(N)(=O)=O)c1,,inactive
NCc1c[nH]c(=S)n1[C@H]1CCc2c(F)cc(F)cc2C1,1.38%,
CCn1c(-c2nonc2N)nc2cncc(CNC3CCNCC3)c21,,inactive
O=c1[nH]c(=O)n([C@H]2C[C@@H](O)[C@@H](CO)O2)cc1I,6.4%,
CN1CC(=O)NC1=NC(=O)Nc1cccc(Cl)c1,0.915%,
CN(C(Cc1ccc(OS(=O)(=O)c2cccc3cnccc23)cc1)C(=O)N1CCN(c2ccccc2)CC1)S(=O)(=O)c1cccc2cnccc12 (stereo not given),1.65%,
Cc1cc2nc3c(=O)[nH]c(=O)nc-3n(CC(O)C(O)C(O)CO)c2cc1C (stereo not given),,6.81 µM (active)
COc1ccc2cc1Oc1ccc(cc1)C[C@H]1c3cc(c(OC)cc3CCN1C)Oc1c(OC)c(OC)cc3c1[C@H](C2)N(C)CC3,0.397%,
Cc1cc(NC(=O)Nc2ccc(N(C)C)cc2)c2cc(F)cc(F)c2n1,-7.42%,
CC(C)N(CCCNC(=O)Nc1ccc(C(C)(C)C)cc1)C[C@H]1O[C@@H](n2cc(Br)c3c(N)ncnc32)[C@H](O)[C@H]1O,0.214%,
O=C(CO)N1CCC(c2[nH]nc(-c3ccc(Cl)cc3)c2-c2ccncn2)CC1,,inactive
C[C@@H]1[C@H](O)[C@@H](C)C=CC=CC=CC=CC=CC=CC=C[C@H](O[C@@H]2O[C@H](C)[C@H](O)[C@H](N)[C@@H]2O)C[C@@H]2O[C@](O)(C[C@@H](O)C[C@@H](O)[C@H](O)CC[C@@H](O)C[C@@H](O)CC(=O)O[C@H]1C)C[C@H](O)[C@@H]2C(=O)O,19.9%,
CN1CCc2c(n(Cc3ccc(C(=O)NO)cc3)c3ccccc23)C1,,inactive
CC(C)c1onc(-c2c(Cl)cccc2Cl)c1COc1ccc(C=Cc2cccc(C(=O)O)c2)c(Cl)c1,-4.41%,
O=C(O)c1nc(=O)[nH]c(=O)[nH]1,1.53% [at 30.2 µM],
C[C@@H](O[C@H]1OCCN(Cc2n[nH]c(=O)[nH]2)[C@@H]1c1ccc(F)cc1)c1cc(C(F)(F)F)cc(C(F)(F)F)c1,-11.9%,
